Data from PubChem BioAssay.
A number with no mark means an inactive call. Active and inactive are the calls of the source. Rule as the data show it: active = fold change permeability below about 0.7 or above about 1.3; inactive = in between.

Assay: modulators of brain endothelial barrier permeability, primary screen, cell-based, FITC-avidin fluorescence, HTS (AID 1963498); also: test concentration not given here
Conditions: actives lie on both sides

Row | Compound | fold change permeability
1 | C[C@H]1O[C@@H](n2cc(F)c(=O)[nH]c2=O)[C@H](O)[C@@H]1O | 0.8
2 | COc1cc(/C=C/C(=O)N2CCN(CC(=O)N3CCCC3)CC2)cc(OC)c1OC | 1
3 | CC1CNc2c(cccc2S(=O)(=O)N[C@@H](CCCN=C(N)N)C(=O)N2CC[C@@H](C)C[C@@H]2C(=O)O)C1 (some centres not stated) | 0.9
4 | N=C(N)c1ccc(OCCCCCOc2ccc(C(=N)N)cc2)cc1 | 1.1
5 | CCCCn1c(-c2ccccc2)nc(-c2ccccc2)c1CN(Cc1ccc2c(c1)OCO2)Cc1ccc2c(c1)OCO2 | 1.3 (active)
6 | CCCCCCCCCCCCCCCCCCOC[C@H](COP(=O)([O-])OCC[N+](C)(C)C)OC | 1.5 (active)
7 | CCN1CCCC1CNC(=O)c1cc(S(N)(=O)=O)ccc1OC (configuration not stated) | 0.7 (active)
8 | CCN(CC)CCOC(=O)C1(C2CCCCC2)CCCCC1 | 1.6 (active)
9 | CCCC(CCC)C(=O)O | 1.1
10 | O=C(CCCN1CCC(O)(c2ccc(Cl)cc2)CC1)c1ccc(F)cc1 | 1.2
11 | c1ccc([C@H]2CN3CCSC3=N2)cc1 | 1.5 (active)
12 | C=CC[C@H](N)C(=O)O | 1
13 | Clc1ccc(Cn2c(CN3CCCC3)nc3ccccc32)cc1 | 1.2
14 | CCOC(=O)Nc1ccc(NCc2ccc(F)cc2)nc1N | 1.6 (active)
15 | N=C(N)c1ccc(N)cc1 | 1.1
16 | O=C(CCc1ccc(O)cc1)c1c(O)cc(O)cc1O | 1
17 | Cc1cccc(Nc2ccccc2C(=O)O)c1 | 0.9
18 | COCCNC(=O)COc1ccc(OCCNC[C@H](O)COc2ccccc2)cc1 | 1
19 | Nc1ccc(-c2ccc3ncc4ccc(=O)n(-c5cccc(C(F)(F)F)c5)c4c3c2)cn1 | 1.3 (active)
20 | CC(C[N+](C)(C)C)OC(N)=O (configuration not stated) | 1
21 | N[C@@H](Cc1ccc(O)c(I)c1)C(=O)O | 1.9 (active)
22 | CC(=O)/C(C)=N/O | 1
